Experimental findings from PubChem BioAssay are described below.

In the test the target is Tumor necrosis factor receptor superfamily member 10B (Homo sapiens) (UniProt O14763). Briefly: viability loss of caspase-8 NB7 cells with TRAIL – with/without TRAIL, luminescence panel, confirmation (AID 651596). The note with it: NB7 neuroblastoma + caspase-8, TRAIL sensitization, NB7 Caspase-8, with TRAIL, mean of runs, at 10 µM, stronger effect = higher value.
Sequence of Tumor necrosis factor receptor superfamily member 10B (Homo sapiens) (O14763 whole entry, looked up): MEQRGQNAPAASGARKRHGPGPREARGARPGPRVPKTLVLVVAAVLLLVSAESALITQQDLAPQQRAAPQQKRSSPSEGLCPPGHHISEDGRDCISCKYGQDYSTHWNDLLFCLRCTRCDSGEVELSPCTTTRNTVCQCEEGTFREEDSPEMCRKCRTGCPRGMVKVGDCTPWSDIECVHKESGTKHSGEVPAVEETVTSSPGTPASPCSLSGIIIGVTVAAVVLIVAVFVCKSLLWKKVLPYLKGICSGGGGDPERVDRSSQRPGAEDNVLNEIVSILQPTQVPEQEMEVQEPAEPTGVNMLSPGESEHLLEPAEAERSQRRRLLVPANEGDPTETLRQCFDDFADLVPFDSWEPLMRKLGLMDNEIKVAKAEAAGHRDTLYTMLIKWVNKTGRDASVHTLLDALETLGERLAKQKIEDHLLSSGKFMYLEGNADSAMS
For `Cc1ccc2[nH]c(-c3ccccc3)cc(=O)c2c1`, the activity came to 64.8%. With `CC(C)C[C@H](NC(=O)c1nc[nH]c1C(=O)N[C@@H](CCCCNC(=O)OC(C)(C)C)C(=O)OC(C)(C)C)C(=O)OC(C)(C)C` the figure was 84.7%; with `O=C(NNc1nc(=O)c2cccnc2s1)c1ccccc1O`, 45.7%.

For `O=C(CCl)Nc1ccccc1C(=O)Nc1ccc2c(c1)OCO2`, the activity is 74.1%. Next, `COc1ccc(-n2cc(C(=O)c3ccccc3O)cn2)cc1`: 39.1%; `O=c1c(-c2ccc3c(c2)OCCO3)coc2cc(OC3OC(CO)C(O)C(O)C3O)ccc12` (centres undefined): 51.8%; `CC(C)C(=O)Nc1ccc2nn(-c3ccccc3)nc2c1`: 52.4%. With `Nc1nc(N)c2cc(CNc3ccc(Cl)c(Cl)c3)ccc2n1` the figure was 85.2%.

For `O=C(CSc1ncnc2nc[nH]c12)c1ccc(Cl)cc1`, the activity is 57.6%.

As to `CN(c1ccccc1)S(=O)(=O)c1ccc(NC(=O)c2nc(S(C)(=O)=O)ncc2Cl)cc1`, the activity came out at 80.7%. In the case of `CC(C)CC(=O)Nc1ccc(-c2cn3ccsc3n2)cc1`, the activity is 85.2%.

As to `Cc1ccc(-c2cc(-c3ccccc3)no2)c(O)c1`, the activity amounted to 71.8%.

In the case of `COc1cc2c(cc1OC)C(c1cc(Br)ccc1F)N(C(=O)CCl)CC2` (centres undefined), the activity worked out at 98.6%. With `CC(C)(C)c1ccc(/C=N/NC(=O)c2ccccn2)cc1` the figure was 83.5%; with `O=C(CN1CCN(S(=O)(=O)c2ccc(F)cc2)CC1)Nc1ccc(Cl)c(C(F)(F)F)c1`, 24.1%. With `C[C@@H](CO)NC(=O)c1ccc2c3n(nc2c1)-c1ccccc1CO3` the figure was 91.5%; with `CS(=O)(=O)c1ccc2nc(NC(=O)c3ccco3)sc2c1`, 61%.

For `CCOc1ccc2nc(NC(=O)CN3CCC(n4nnc5cc(C(F)(F)F)ccc54)CC3)sc2c1`, the activity worked out at 69%. `CCN(CC)S(=O)(=O)c1cc(NC(=O)Cn2ncc(Cl)c(Cl)c2=O)ccc1C`: the activity came out at 99.5%. Next, `CCN(CC)C(=O)c1nn(-c2ccccc2)c2c1C1CCC2(C)C1(C)C` (centres undefined): 15.1%. With `C=C(C)c1cc2c(ccc3ccc(=O)oc32)o1` the figure was 92.6%. In the case of `COc1ccc(C2NN=C(c3ccc(C)cc3)S2)cc1OC` (centres undefined), the activity is 60%. With `COc1ccc(C(C(=O)NC2CCCCC2)N(C(=O)CCl)c2ccc(Cl)cc2)cc1` (centres undefined) the figure was 98.4%.

As for `CCOC(=O)c1nn(-c2ccc3c(c2)OCCO3)cc1O`, the activity came to 60%. Next, `O=C(/C=C/Nc1ccccc1C(F)(F)F)c1ccco1`: 97.2%; `O=C(c1ccc2c3n(nc2c1)-c1ccccc1CO3)N1CCCCC1`: 79.2%. Next, `COn1c(SCc2ccc(Cl)cc2)nc2ccccc2c1=O`: 67%; `CC(C)c1ccc(-n2c(-c3ccccc3)c[n+]3c2CCc2ccccc2-3)cc1`: 77%; `CC(C)(C)OC(=O)NCc1ccc(NC(=O)c2nc[nH]c2C(=O)NCCCCNC(=O)c2[nH]cnc2C(=O)Nc2ccc(CNC(=O)OC(C)(C)C)cc2)cc1`: 95.1%.

On to `O=C(Cc1ccsc1-c1ccccc1)NO`, for which the activity came out at 73.4%. As to `Cc1nn(-c2ccccc2)c(C)c1/C=N/NC(=O)c1cc(C23CC4CC(CC(C4)C2)C3)[nH]n1`, the activity was found to be 74.1%. Next, `Cc1cccc(Nc2nc(N)nc(CCl)n2)c1`: 97.7%. Consider `O=C(N/N=C/C(Cl)=C/c1ccccc1)c1ccccn1`, for which the activity was found to be 61.2%. Next, `CCN(CC)S(=O)(=O)c1cc(C(=O)OCC(=O)Nc2ccc(-c3nc4ccc(C)cc4s3)cc2)ccc1F`: 73.7%; `Fc1ccc(/C=N/Nc2nc(-c3cccnc3)nc3ccccc23)cc1`: 50.8%; `Cc1ccc(NC(=S)c2nc3ccccc3[nH]2)cc1`: 74.3%. Next, `CC(C)c1nnc(NC(=O)c2nc(S(=O)(=O)Cc3ccc(F)cc3)ncc2Cl)s1`: 72.9%; `NC(c1csc(NC(=O)Nc2ccc(OC(F)(F)F)cc2)n1)C1CCCCC1` (centres undefined): 63.7%. With `O=C(N/N=C\c1ccc(CNS(=O)(=O)c2ccc(Cl)cc2)o1)C(=O)Nc1ccc(Oc2ccccc2)cc1`, the activity is 79.5%.
